According to PubChem BioAssay (NCATS):
Records with an inconclusive call do not appear. Entries that show only a call come without a potency. Calls of active or inactive are those of the source. The call rests on the fitted dose curve; in most records, active means well fitted inhibition curve with a large enough effect; inconclusive means small, poorly fitted or top-dose-only effect; inactive means flat fitted curve, though single readings scatter.

Experiment: qHTS of Trypanosoma Brucei Inhibitors: LOPAC Validation (AID 624147)
Conditions: purified enzyme assay, luminescence, 45 min; series mostly up to 57.5 µM
Summary of the method: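 Luminescent Kinase-Glo Plus end-point after 45 min room-temperature reaction of T. brucei pyruvate kinase started with 130 uM ADP (final). Buffer TEA 50 mM pH 7.2 with KCl, MgCl2, BSA, Tween-20; titration-based qHTS with fitted concentration-effect curves.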

| Compound | Potency |
| --- | --- |
| O=C1Cc2c([nH]c3ccc(Br)cc23)-c2ccccc2N1 | inactive |
| NC(C(=O)N[C@@H]1C(=O)N2C(C(=O)O)=C(Cl)CS[C@H]12)c1ccccc1 (stereo partly drawn) | inactive |
| O=C(O)c1ccccc1Nc1cccc(OCc2ccc3ccccc3n2)c1 | inactive |
| NC(Cc1cccc(-c2ccccc2CP(=O)(O)O)c1)C(=O)O (stereo not drawn) | inactive |
| Cc1cccc(C2CN(C)CCc3c2cc(O)c(O)c3Cl)c1 (stereo not drawn) | inactive |
| Brc1c(Br)c(Br)c2[nH]cnc2c1Br | inactive |
| N[C@H](C(=O)O)[C@H](Cc1ccccc1)C(=O)O | inactive |
| c1ccc(C2CN3CCSC3=N2)cc1 (stereo not drawn) | inactive |
| O=c1[nH]ccc2c(O)cccc12 | inactive |
| O=C(O)/C(=C/c1c(C(=O)O)[nH]c2cc(Cl)cc(Cl)c12)c1ccccc1 | inactive |
| N=C(N)c1ccc(OCCCCCOc2ccc(C(=N)N)cc2)cc1 (tested in a mixture with another compound) | inactive |
| CCCCCCCCCCCCCCC[C@H](O)[C@H](N)CO | inactive |
| NC[C@@H]1O[C@H](c2ccccc2)Cc2c1ccc(O)c2O | inactive |
| Cc1nc2c(OCc3ccccc3)cccn2c1CC#N | inactive |
| COc1ccc(-c2cc3ncc(C)n3c(Nc3ncccc3C(N)=O)n2)cc1OC | inactive |
| C[C@H]1CC2C3CCC4=CC(=O)C=C[C@]4(C)[C@@]3(Cl)[C@@H](O)C[C@]2(C)[C@@]1(O)C(=O)CO (stereo partly drawn) | inactive |
| N[C@H](C(=O)O)c1cc(O)cc(O)c1 | inactive |
| CC1=C(C(=O)O)N2C(=O)[C@@H](NC(=O)C(N)C3=CCC=CC3)[C@H]2SC1 (stereo partly drawn) | inactive |
